Compound activity from PubChem.
PLCb3 inh: human PLC-beta3 inhibitors, primary screen, biochemical, fluorescence. 1-phosphatidylinositol 4,5-bisphosphate phosphodiesterase beta-3 (Homo sapiens), Q01970. Purified PLC-beta3, fluorogenic substrate. inhibition, % at 12.2 µM. 370,000 tested, 0.18% active. AID 720704, 2013; in the data active = inhibition above about 11%
ADAM10 inh: human ADAM10 inhibitors, primary screen, biochemical, QFRET, HTS | Disintegrin and metalloproteinase domain-containing protein 10 (Homo sapiens), O14672 | recombinant ADAM10, EDANS/DABCYL FRET peptide cleavage, 3 h | inhibition, % at 7 µM | 370,000 tested, 0.62% active | AID 720582, 2013;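 active = inhibition above a per-campaign cutoff equal to the mean of compounds falling between control-based bounds plus 3 SD, cut at about 20% in these data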
Target sequence (O14672 214-748 limits assumed): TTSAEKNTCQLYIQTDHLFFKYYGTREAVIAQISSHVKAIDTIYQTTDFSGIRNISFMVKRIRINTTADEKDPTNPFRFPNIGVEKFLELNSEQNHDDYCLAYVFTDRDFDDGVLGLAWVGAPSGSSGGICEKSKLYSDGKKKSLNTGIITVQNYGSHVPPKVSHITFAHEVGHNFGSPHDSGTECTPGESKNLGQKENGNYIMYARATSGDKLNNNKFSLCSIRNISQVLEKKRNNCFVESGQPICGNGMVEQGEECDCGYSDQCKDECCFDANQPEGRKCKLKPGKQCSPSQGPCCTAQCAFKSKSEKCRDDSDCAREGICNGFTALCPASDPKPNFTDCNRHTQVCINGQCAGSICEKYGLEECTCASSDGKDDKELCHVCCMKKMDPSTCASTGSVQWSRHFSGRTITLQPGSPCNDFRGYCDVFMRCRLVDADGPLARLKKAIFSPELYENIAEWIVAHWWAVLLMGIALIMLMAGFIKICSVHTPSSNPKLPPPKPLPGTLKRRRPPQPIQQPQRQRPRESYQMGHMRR
PLC-gamma1 inh: PLC-gamma1 enzyme inhibitors, primary screen, biochemical, fluorescence, purified enzyme; 1-phosphatidylinositol 4,5-bisphosphate phosphodiesterase gamma-1 (Homo sapiens), P19174; fluorogenic substrate; inhibition, % at 12.2 µM; 370,000 tested, 0.84% active; AID 720700, 2013; in the data active = inhibition above about 9.5%
proKLK7 act: proKLK7 zymogen activators, primary screen, biochemical, fluorescence intensity; Kallikrein-7 (Homo sapiens), P49862; AID 652039, 2013; purified proKLK7, EDANS-DABCYL substrate fluorescence; 100% is mature enzyme control, 0% vehicle; activation, % at 7 µM; 370,000 tested, 0.9% active;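 active = activation above the mean of all tested compounds plus 3 SD, computed per campaign excluding outliers beyond control limits, cut at about 13% in these data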
ADAM17 inh: ADAM17 inhibitors, primary screen, biochemical, QFRET | Disintegrin and metalloproteinase domain-containing protein 17 (Homo sapiens), P78536 | recombinant ADAM17, EDANS/DABCYL FRET peptide cleavage | inhibition, % at 6.95 µM | 370,000 tested, 0.83% active;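 active = inhibition above the mean of compounds lying between control limits plus 3 SD, set per campaign, cut at about 8.5% in these data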
sPLA2-III inh: human group III sPLA2 inhibitors, primary screen, biochemical, QFRET, BODIPY PC-A2 liposome substrate; 370,000 tested, 0.56% active; AID 743126, 2013; inhibition, % at 12.2 µM; QFRET BODIPY PC-A2 liposome hydrolysis, fluorescence;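 active = inhibition above mean plus 3 SD of compounds lying within the high and low control bounds, cut at about 19% in these data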
ADAM10 confirm: human ADAM10 inhibitors, confirmation, biochemical, QFRET, triplicate | shares compounds with ADAM10 inh | ADAM10 QFRET peptide cleavage, EDANS fluorescence | inhibition, % at 6.95 µM | 2,100 tested, 1% active | AID 743208, 2013;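 active = inhibition above about 20% chosen separately for each screening run, limit read from the data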
ADAM17 counter: ADAM17 inhibitors, counter-screen for ADAM10 exosite inhibitor project, biochemical, QFRET, high throughput; shares compounds with ADAM10 inh; inhibition, % at 6.95 µM; 2,100 tested, 0.5% active; ADAM17 QFRET peptide cleavage, EDANS fluorescence;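 active = mean triplicate inhibition above the solvent-only control wells' mean plus 3 SD, cut at about 12% in these data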
ADAM10 ctr: ADAM10 inhibitors, counter-screen for ADAM17 exosite inhibitor project, biochemical, FRET, human ADAM10; shares compounds with ADAM17 inh; recombinant ADAM10, EDANS/DABCYL FRET peptide cleavage, 3 h; inhibition, % at 6.95 µM; 2,900 tested, 47% active; AID 743256, 2014;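 active = mean inhibition over the triplicate runs exceeds the activity threshold set in the earlier primary screen, cut at about 20% in these data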
ADAM17 confirm: ADAM17 inhibitors, hit retest, confirmation, biochemical, QFRET peptide cleavage. shares compounds with ADAM17 inh. recombinant ADAM17, EDANS/DABCYL QFRET peptide cleavage. inhibition, % at 6.95 µM. 2,900 tested, 65% active. AID 743257, 2014;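 active = mean inhibition across replicates above the hit cutoff set in the primary screen, cut at about 8.5% in these data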
Each line names hits and unclear results; the compound was inactive in the other large screens (follow-up assays come after a bar, where shown). The list is not random: actives were taken first. Their share in the collection is about 3.4%.

O=C(NCC1CC1)c1cc2c(c(-c3cccc(-c4ccccc4F)c3)n1)[C@@H](CCO)N(C(=O)CC1CC1)C2	ADAM10 inh 35, ADAM17 inh 10 | ADAM10 confirm inactive | ADAM17 counter inactive | ADAM10 ctr inactive | ADAM17 confirm 9.6
NS(=O)(=O)c1ccc(NCc2cc(Cl)ccc2OCc2ccccc2F)cc1	ADAM10 inh 31, ADAM17 inh 14 | ADAM10 confirm inactive | ADAM17 counter inactive | ADAM10 ctr 47 | ADAM17 confirm 21
N/C(=N\S(=O)(=O)c1cc(C(F)(F)F)cc(C(F)(F)F)c1)c1ccc(Cl)cc1	ADAM10 inh 23, ADAM17 inh 9.7 | ADAM10 confirm inactive | ADAM17 counter inactive | ADAM10 ctr 45 | ADAM17 confirm 19
COc1cc(=O)n(C)c2ccccc12	none
CCCCC(=O)NC(c1ccc([N+](=O)[O-])cc1)c1c(O)ccc2ccccc12 (configuration not stated)	ADAM10 inh 28, ADAM17 inh 11 | ADAM10 confirm inactive | ADAM17 counter inactive | ADAM10 ctr 36 | ADAM17 confirm 19
CC(=O)c1cc(-c2ccccc2S(=O)(=O)NC(C)(C)C)c(=O)n2c1CCC2	none
CC(C)(C)S(=O)N1Cc2cc(C(=O)NCC(F)(F)F)nc(-c3cccc(-c4cccc(F)c4)c3)c2[C@@H]1CCO (some centres not stated)	ADAM10 inh 27, ADAM17 inh 15 | ADAM10 confirm inactive | ADAM17 counter inactive | ADAM10 ctr inactive | ADAM17 confirm inactive
CC(C)c1cc(C(C)C)c(S(=O)(=O)N2CCCC(C(=O)NCc3cccs3)C2)c(C(C)C)c1 (configuration not stated)	none
CN1C(=O)c2cc(NC(=O)c3ccc(F)cc3)ccc2OC[C@H]2O[C@H](CC(=O)NC3CCC3)CC[C@H]21	none
O=C(c1ccoc1)N1CCN(c2cc(-c3ccco3)nc3cc(-c4ccco4)nn23)CC1	none (no result: proKLK7 act)
COC(=O)c1c(NC(C)=O)sc2c1CCCC2	none
O=C1CC(N(CCc2ccccc2)C(=S)Nc2cc(Cl)ccc2Cl)C(=O)N1c1c(Cl)cccc1Cl (configuration not stated)	ADAM10 inh 21, ADAM17 inh 12 | ADAM10 confirm inactive | ADAM17 counter inactive | ADAM10 ctr 24 | ADAM17 confirm 13
CCCCCCNC(=O)O[C@H]1Cn2c(=O)n(CCCCCC)c(=O)n2[C@@H]2CN(S(=O)(=O)c3ccc(C)cc3)C[C@]12O	ADAM10 inh 20.4, ADAM17 inh 11.2 | ADAM10 confirm inactive | ADAM17 counter inactive | ADAM10 ctr 39.9 | ADAM17 confirm 21.6
C=CCN(C(=O)c1ccc2c(c1)nnn2C)c1ccccc1	none
